Compounds with a hit are over-represented: about 6.9% of the library has one in this group of screens.
L3MBTL1 inh: qHTS Assay for the Inhibitors of L3MBTL1; Lethal(3)malignant brain tumor-like protein 1 (Homo sapiens), Q9Y468; AlphaScreen L3MBTL1–H3K9me1 peptide binding; Potency, µM (doses to about 57.1 µM), for the others: at the top dose activity, negative = inhibition, most hits filed as inhibitors; 0.66% of 230,000 active; also: % is scaled to controls: 0 for no effect and ±100 for the full control effect; nearly all actives have a fitted effect of over 60% in size
Target sequence (Q9Y468 whole entry, looked up): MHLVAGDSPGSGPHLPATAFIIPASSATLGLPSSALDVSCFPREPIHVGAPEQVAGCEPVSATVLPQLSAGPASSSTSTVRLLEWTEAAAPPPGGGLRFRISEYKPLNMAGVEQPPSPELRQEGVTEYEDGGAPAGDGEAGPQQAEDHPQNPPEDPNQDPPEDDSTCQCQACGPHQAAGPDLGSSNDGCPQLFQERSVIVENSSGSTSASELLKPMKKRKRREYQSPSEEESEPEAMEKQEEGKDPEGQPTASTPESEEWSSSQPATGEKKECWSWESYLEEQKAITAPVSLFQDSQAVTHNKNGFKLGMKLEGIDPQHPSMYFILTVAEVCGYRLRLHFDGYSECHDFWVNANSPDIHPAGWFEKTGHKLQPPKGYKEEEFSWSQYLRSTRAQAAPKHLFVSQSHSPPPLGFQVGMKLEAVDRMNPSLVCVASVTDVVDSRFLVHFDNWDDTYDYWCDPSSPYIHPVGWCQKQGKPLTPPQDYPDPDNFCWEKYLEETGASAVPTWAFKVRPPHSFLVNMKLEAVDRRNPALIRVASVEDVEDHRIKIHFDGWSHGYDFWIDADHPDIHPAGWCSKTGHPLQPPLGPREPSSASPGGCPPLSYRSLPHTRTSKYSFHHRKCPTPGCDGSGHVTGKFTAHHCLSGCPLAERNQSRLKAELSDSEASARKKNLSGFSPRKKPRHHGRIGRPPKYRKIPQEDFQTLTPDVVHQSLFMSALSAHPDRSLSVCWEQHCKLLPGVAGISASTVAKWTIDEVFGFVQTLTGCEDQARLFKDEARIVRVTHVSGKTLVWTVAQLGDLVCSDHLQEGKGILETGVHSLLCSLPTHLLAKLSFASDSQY
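AlphaScreen assay: L3MBTL1 (50 nM final) was preincubated 30 min at room temperature with biotinylated H3(1-15)K9me1 peptide (75 nM final), then 30 min with library compounds; streptavidin donor and nickel chelate acceptor beads (10 ug/mL final) added, 30 min dark.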
HP1b binding inh: HTS for Inhibitors of HP1-beta Chromodomain Interactions with Methylated Histone Tails; Potency, µM (doses to about 114 µM), without a hit: at the top dose activity change, negative = inhibition, hits mostly inhibitors; 0.56% of 390,000 active; Chromobox protein homolog 1 (Homo sapiens), P83916; AlphaScreen HP1-beta / biotin-H3K9me3 peptide binding; also: nearly all actives have a fitted effect of over 70% in size
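AlphaScreen: HP1-beta (50 nM) preformed 30 min with biotin-H3(1-18)K9me3 peptide (50 nM) in PBS pH 7.4, 0.01% Tween-20. Compound added for 30 min at RT, then streptavidin donor/nickel chelate acceptor beads (10 ug/mL) for 30 min.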
VDR inh: Inhibitors of the vitamin D receptor (VDR): qHTS. Vitamin D3 receptor (Homo sapiens), P11473. VDR-SRC2-3 peptide fluorescence polarization, 2 h. Potency, µM, inactives show max response, negative = inhibition, most hits filed as inhibitors. 0.93% of 400,000 active. AID 504847, 2011; also: % is scaled to controls: 0 for no effect and ±100 for the full control effect
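The screen uses fluorescence polarization to detect compounds that interfere with recruitment of the SRC2-3 coactivator peptide to VDR; plates are read after 2 h at room temperature.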
BAZ2B block: qHTS Assay for Inhibitors of BAZ2B; Bromodomain adjacent to zinc finger domain protein 2B (Homo sapiens), Q9UIF8; AlphaScreen BAZ2B-H3K14Ac peptide displacement; Potency, µM (titrated, usually from 114 µM), for the others: at the top dose activity change, negative = inhibition, actives largely listed as inhibitors; 4.4% of 360,000 active; also: % is scaled to controls: 0 for no effect and ±100 for the full control effect; nearly all actives have a fitted effect of over 60% in size
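Complex of BAZ2B and biotin-H3K14Ac (50 nM apiece) forms over 30 min at RT, then faces library compounds up to 110 uM for another 30 min; AlphaScreen beads added, 20 min dark incubation, luminescence read.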
JMJD2A Tudor: qHTS Assay for Inhibitors of JMJD2A-Tudor Domain | AlphaScreen JMJD2A-Tudor / H3K4me3 peptide binding | 4.4% of 390,000 active | AID 504339, 2011 | Lysine-specific demethylase 4A (Homo sapiens), O75164 | Potency, µM (top dose mostly 114 µM), for the others: at the top dose activity change, negative = inhibition, most hits filed as inhibitors; also: % is scaled to controls: 0 for no effect and ±100 for the full control effect; nearly all actives have a fitted effect of over 50% in size
PLK1 PBD block: qHTS for Inhibitors of PLK1-PDB (polo-like kinase 1 - polo-box domain): Primary Screen | Serine/threonine-protein kinase PLK1 (Homo sapiens), P53350 | Plk1 PBD binding of FITC phosphopeptide, fluorescence polarization | Potency, µM, for the others: max response, negative = inhibition, usual class: inhibitors | 2.8% of 360,000 active | AID 720504, 2013; also: series mostly up to about 57 µM; % is scaled to controls: 0 for no effect and ±100 for the full control effect; nearly all actives have a fitted effect of over 65% in size
* marks the source's active call; other numbers are inactive results; ? = inconclusive; nt = no result given; [ ] = another dose, or the depositor's remark. Calls follow the shape of the dose curve; as a rule, active = well fitted curve in the direction sought with a large enough effect; inconclusive = small, poorly fitted or top-dose-only effect, or another doubt; inactive = no such curve, though single readings can be large; an effect the other way counts as inactive or inconclusive. Potency is read from the fitted curve at half-maximal effect.

SMILES	L3MBTL1 inh	HP1b binding inh	VDR inh	BAZ2B block	JMJD2A Tudor	PLK1 PBD block
CCC(=NCc1ccccc1)C1=C(O)C(C(=O)OC)C(C)(C)CC1=O (stereo not drawn)	-5%	38%	17%	-5%	-16%	-7%
CCC(C(=O)OCC(=O)NC(=O)c1ccccc1OC)c1ccccc1 (stereo not drawn)	8%	101%	18%	15%	34%	2%
COc1ccc2[nH]c(=S)[nH]c2c1	1%	16%	5%	10%	56µM*	-11%
O=C(c1ccco1)N1C(=O)c2cccc3cccc1c23	4%	-16%	-5%	-27%	-21%[11.4 µM]	5.3µM*
COc1ccc(-n2c(=O)c(-c3ccc(Cl)cc3)nc3cnc(N4CCNCC4)nc32)cc1	nt	nt	-16%	nt	nt	nt
C#CCOCCOCCOCCNc1nc(N2CCN(C(=O)C([C@@H](C)O)n3cc([C@@H](N)CCCCN)nn3)CC2)nc(N2CCN(C(=O)[C@H](CO)n3cc([C@@H](N)C(C)C)nn3)CC2)n1 (stereo partly drawn)	2%	25%	-10%	nt	79µM*	-5%
COc1ccc(OCc2nnc(SCC(=O)N(C)Cc3ccccc3)n2N)cc1	-6%	?	79µM*	nt	?	11µM*
Cc1cc(Nc2ccc(C)c(Cl)c2)n2nc(Cc3ccccc3)nc2n1	nt	40%	4%	-21%	-25%	nt
Cc1ccc(N2CCN(c3nc4ccc(C(=O)c5ccccc5)cc4n4cnnc34)CC2)c(C)c1	nt	-9%	11%	?	-17%	nt
Cc1ccc(C)c(NC(=S)c2nc3ccccc3s2)c1	-15%	-15%	9%	4%	14µM*	8.4µM*
CCSc1nc2ccccc2n1C(=O)/C=C\c1ccc(OC)c(OC)c1	-2%	4%	50µM*	-1%	-16%	-2%
CC(C)CN1CCC(C(=O)NCC2CCCO2)CC1 (stereo not drawn)	-8%	?	-14%	56µM*	7.1µM*	-7%
N#Cc1nc(-c2ccccc2F)oc1N1CCCC1	-10%	?	16%	-26%	-11%	-5%
CCC(CC)C(=O)Nc1cc(-c2nc3cccnc3s2)ccc1C	nt	48%	11%	-2%	6%	nt
CN(C)CCN(C(=O)c1ccccc1Cl)c1nc2c(Cl)cccc2s1	-3%	?	-2%	-65%	25µM*	-1%
CCC(C)NC(=O)c1ccc(Cn2c(=O)c3cccn3c3cccnc32)cc1 (stereo not drawn)	nt	34%	12%	-1%	1%	nt
Cc1ccc(-n2nc(C(=O)Nc3ccc(Cl)cn3)c3c4ccccc4n(C)c3c2=O)cc1	nt	-1%	15%	nt	-24%	nt
CC1CCC(C(C)C)C(=O)/C1=C/c1ccc(N)cc1 (stereo not drawn)	nt	-9%	?	?	-18%[11.4 µM]	24µM*
O=C(NC1CCCCC1)N1CCC(n2cnc3ccccc32)CC1	2%	20%	-8%	?	56µM*	1%
N#CCCn1c(=O)c(-c2ccc(Cl)cc2)nc2cnc(N3CCOCC3)nc21	nt	nt	-5%	nt	nt	nt
Cc1[nH]n(-c2ccc(Cl)cc2)c(=O)c1/C=N/c1nnc(-c2ccccc2)s1	6%	13%	5%	-7%	-16%	0%
OC[C@@H](O)COc1cccc2ccccc12	nt	nt	-11%	nt	nt	nt
O=c1c2ccc(F)cc2sn1-c1ccccc1	nt	nt	nt	nt	nt	3.4µM*
COC(=O)c1cc(NS(=O)(=O)c2ccc(Cl)c(N3C(=O)c4ccc(C(=O)O)cc4C3=O)c2)cc(C(=O)OC)c1	nt	-5%	-7%	0.79µM*	-18%	-4%
CN(C1=C(N2CCCCC2)C(=O)c2ccccc2C1=O)c1ccccc1	nt	?	5%	2.8µM*	4µM*	-8%
SMILES	L3MBTL1 inh	HP1b binding inh	VDR inh	BAZ2B block	JMJD2A Tudor	PLK1 PBD block
CC(C)(C)c1nnc(NC(=O)c2ccc3c(c2)OCO3)s1	nt	?	79µM*	-30%	89µM*	6µM*
O=C(CCSCc1ccccc1F)N1CCN(c2ccc(F)cc2)CC1	nt	13%	5%	-16%	-22%	nt
CN(C)c1nc(N)ncc1-c1ccc(Oc2ccccc2)cc1	nt	14%	14%	7%	-9%	-6%
COc1cccc([C@@H]2Oc3ccc(Br)cc3C(=O)[C@H]2OC(=O)Nc2cc(OC)c(OC)c(OC)c2)c1	nt	nt	8%	nt	nt	nt
COC(=O)C(Cc1c[nH]c2ccccc12)NC(=O)c1cc(-c2ccc(OC)c(OC)c2)oc1C (stereo not drawn)	-15%	-39%	?	-4%	50µM*	-6%
CC(=O)C1=C(O)C(=O)N(c2ccc(O)cc2)C1c1ccccc1 (stereo not drawn)	nt	30%	-11%	?	9%	-4%
CCOc1ccccc1CNC(=O)Cn1c(-c2ccccc2)cc(C(C)=O)c1C	nt	4%	10%	-8%	-21%	nt
O=C(CCl)Nc1nc(-c2ccco2)c(-c2ccco2)s1	-8%	?	-15%	50µM*	?	?
O=C(Nc1ccc(Cl)cc1)Nc1ccccc1Sc1ncc([N+](=O)[O-])s1	nt	8%	10µM*	28µM*	?	8.4µM*
Nc1ccc(C2=Nc3cccc4cccc(c34)N2)cc1	-12%	25%	-19%	50µM*	-23%	-18%
CCC(c1nnnn1Cc1ccco1)N1CCN(c2cc(Cl)ccc2C)CC1 (stereo not drawn)	-1%	?	?	?	50µM*	?
CCOC(=O)/C(C#N)=C1\CCCN1CC(N)=S	1%	-25%	?	-23%	-18%	21µM*
O=C(Cn1c2ccccc2c(=O)c2ccccc21)Nc1cccc(F)c1	8%	6%	?	-7%	16µM*	11µM*
CC1(CC(=O)N/N=C/c2ccc(-c3ccc(Cl)cc3)o2)OCCO1	9%	19%	-10%	24%	-9%	-5%
COCCn1c(C)cc(C2=NNC(=Nc3ccccc3)SC2)c1C	7%	-3%	8%	50µM*	-32%	-15%
COCCOC(=O)/C(=C\c1cc(C(C)(C)C)c(O)c(C(C)(C)C)c1)C(C)=O	-3%	14%	35µM*	-11%	-22%	-10%
COc1cc(/C=N/NC(=O)Cn2cnc3c2c(=O)n(C)c(=O)n3C)cc(OC)c1OC	9%	25%	-11%	3%	1%	3%
CCC(=O)NC(c1ccco1)c1cc(Cl)c2c(c1O)NCCC2 (stereo not drawn)	nt	nt	nt	nt	56µM*	nt
COc1ccccc1CCNC(=O)CSc1ccc(-c2ccco2)nn1	nt	47%	-11%	50µM*	-17%	-12%
